Laboratory results taken from the supplement of paper PMC11732987, “Enantioselective OTUD7B fragment discovery through chemoproteomics screening and high-throughput optimisation” (Communications Chemistry, 2025).

Key:
Experiment in all cases: log2 ratio of Biotin-Ahx-Ub-VS probe labelling (fragment/DMSO); higher = less target engagement (more negative = stronger competition), active = hit call of the paper (q ≤ 0.05, log2 ratio ≤ -1)
Details in all cases: compound concentration: 200 uM; treatment time: 3 h
USP19 = molecular target: T1, USP19 (UniProt O94966)
T1 sequence (whole entry): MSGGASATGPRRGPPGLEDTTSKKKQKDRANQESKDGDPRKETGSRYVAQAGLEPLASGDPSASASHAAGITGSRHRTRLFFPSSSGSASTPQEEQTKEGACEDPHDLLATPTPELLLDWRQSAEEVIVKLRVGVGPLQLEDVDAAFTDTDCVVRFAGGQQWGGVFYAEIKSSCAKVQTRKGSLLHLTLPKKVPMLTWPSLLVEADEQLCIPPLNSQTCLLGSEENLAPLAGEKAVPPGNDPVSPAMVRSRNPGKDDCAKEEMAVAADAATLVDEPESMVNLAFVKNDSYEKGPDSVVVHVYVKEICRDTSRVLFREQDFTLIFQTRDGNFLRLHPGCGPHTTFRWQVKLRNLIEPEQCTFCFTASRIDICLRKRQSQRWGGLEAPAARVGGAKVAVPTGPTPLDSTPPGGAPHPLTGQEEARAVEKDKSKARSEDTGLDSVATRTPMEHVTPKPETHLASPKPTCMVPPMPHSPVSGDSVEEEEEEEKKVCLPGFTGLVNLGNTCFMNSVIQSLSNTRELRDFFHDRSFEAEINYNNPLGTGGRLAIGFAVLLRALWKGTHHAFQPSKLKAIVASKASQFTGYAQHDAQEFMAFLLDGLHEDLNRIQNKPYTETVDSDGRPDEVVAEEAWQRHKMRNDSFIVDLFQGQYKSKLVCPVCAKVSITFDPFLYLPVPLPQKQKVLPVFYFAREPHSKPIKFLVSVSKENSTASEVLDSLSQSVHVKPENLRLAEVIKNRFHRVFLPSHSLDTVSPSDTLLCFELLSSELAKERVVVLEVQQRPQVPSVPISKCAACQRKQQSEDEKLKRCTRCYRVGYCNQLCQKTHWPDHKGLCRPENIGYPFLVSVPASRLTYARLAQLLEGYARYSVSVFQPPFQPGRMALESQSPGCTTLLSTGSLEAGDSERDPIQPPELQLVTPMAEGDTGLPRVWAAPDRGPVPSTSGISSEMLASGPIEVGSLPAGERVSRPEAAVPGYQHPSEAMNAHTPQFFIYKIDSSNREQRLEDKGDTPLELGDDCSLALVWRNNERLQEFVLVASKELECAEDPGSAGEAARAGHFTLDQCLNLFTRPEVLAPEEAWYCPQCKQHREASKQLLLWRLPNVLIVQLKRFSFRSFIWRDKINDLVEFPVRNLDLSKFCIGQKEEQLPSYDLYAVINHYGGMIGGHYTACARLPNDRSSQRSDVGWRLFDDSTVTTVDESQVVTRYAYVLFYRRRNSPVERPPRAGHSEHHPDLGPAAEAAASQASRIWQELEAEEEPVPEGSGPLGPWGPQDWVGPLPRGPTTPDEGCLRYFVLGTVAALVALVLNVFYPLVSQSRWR
How it was run: (§1)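 HEK293T lysate, 495 µg per sample in Tris/CHAPS/IGEPAL buffer with protease inhibitors, was treated in triplicate with fragment at 200 µM or vehicle for 3 h and then with Biotin-Ahx-Ub-VS at 0.5 µM final for 1 h. Labelled DUBs were NeutrAvidin-enriched, digested with LysC and trypsin, and run by diaPASEF LC-MS/MS. Spectronaut label-free quantities were global-median-normalised, and values are average log2 fragment/vehicle ratios by unpaired t-test on proteins with ≥2 unique peptides.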

USP22 = molecular target: T2, USP22 (UniProt Q9UPT9)
T2 sequence (whole entry): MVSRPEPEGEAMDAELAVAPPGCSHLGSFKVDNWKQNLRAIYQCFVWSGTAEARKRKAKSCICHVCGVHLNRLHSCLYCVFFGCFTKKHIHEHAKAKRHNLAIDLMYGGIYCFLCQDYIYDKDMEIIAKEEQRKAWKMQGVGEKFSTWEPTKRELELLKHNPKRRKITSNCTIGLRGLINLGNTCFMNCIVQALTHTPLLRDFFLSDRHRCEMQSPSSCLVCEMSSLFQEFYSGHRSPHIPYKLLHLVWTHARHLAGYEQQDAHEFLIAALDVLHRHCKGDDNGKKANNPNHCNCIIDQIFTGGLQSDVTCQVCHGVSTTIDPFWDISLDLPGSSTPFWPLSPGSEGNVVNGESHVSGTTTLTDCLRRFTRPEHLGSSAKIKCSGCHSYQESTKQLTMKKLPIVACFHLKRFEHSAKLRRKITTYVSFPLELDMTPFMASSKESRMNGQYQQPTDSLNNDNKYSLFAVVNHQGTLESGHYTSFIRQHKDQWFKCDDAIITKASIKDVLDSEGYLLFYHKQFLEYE
How it was run: as §1

USP24 = USP24 (UniProt Q9UPU5)
Chain of USP24 (Q9UPU5 whole entry): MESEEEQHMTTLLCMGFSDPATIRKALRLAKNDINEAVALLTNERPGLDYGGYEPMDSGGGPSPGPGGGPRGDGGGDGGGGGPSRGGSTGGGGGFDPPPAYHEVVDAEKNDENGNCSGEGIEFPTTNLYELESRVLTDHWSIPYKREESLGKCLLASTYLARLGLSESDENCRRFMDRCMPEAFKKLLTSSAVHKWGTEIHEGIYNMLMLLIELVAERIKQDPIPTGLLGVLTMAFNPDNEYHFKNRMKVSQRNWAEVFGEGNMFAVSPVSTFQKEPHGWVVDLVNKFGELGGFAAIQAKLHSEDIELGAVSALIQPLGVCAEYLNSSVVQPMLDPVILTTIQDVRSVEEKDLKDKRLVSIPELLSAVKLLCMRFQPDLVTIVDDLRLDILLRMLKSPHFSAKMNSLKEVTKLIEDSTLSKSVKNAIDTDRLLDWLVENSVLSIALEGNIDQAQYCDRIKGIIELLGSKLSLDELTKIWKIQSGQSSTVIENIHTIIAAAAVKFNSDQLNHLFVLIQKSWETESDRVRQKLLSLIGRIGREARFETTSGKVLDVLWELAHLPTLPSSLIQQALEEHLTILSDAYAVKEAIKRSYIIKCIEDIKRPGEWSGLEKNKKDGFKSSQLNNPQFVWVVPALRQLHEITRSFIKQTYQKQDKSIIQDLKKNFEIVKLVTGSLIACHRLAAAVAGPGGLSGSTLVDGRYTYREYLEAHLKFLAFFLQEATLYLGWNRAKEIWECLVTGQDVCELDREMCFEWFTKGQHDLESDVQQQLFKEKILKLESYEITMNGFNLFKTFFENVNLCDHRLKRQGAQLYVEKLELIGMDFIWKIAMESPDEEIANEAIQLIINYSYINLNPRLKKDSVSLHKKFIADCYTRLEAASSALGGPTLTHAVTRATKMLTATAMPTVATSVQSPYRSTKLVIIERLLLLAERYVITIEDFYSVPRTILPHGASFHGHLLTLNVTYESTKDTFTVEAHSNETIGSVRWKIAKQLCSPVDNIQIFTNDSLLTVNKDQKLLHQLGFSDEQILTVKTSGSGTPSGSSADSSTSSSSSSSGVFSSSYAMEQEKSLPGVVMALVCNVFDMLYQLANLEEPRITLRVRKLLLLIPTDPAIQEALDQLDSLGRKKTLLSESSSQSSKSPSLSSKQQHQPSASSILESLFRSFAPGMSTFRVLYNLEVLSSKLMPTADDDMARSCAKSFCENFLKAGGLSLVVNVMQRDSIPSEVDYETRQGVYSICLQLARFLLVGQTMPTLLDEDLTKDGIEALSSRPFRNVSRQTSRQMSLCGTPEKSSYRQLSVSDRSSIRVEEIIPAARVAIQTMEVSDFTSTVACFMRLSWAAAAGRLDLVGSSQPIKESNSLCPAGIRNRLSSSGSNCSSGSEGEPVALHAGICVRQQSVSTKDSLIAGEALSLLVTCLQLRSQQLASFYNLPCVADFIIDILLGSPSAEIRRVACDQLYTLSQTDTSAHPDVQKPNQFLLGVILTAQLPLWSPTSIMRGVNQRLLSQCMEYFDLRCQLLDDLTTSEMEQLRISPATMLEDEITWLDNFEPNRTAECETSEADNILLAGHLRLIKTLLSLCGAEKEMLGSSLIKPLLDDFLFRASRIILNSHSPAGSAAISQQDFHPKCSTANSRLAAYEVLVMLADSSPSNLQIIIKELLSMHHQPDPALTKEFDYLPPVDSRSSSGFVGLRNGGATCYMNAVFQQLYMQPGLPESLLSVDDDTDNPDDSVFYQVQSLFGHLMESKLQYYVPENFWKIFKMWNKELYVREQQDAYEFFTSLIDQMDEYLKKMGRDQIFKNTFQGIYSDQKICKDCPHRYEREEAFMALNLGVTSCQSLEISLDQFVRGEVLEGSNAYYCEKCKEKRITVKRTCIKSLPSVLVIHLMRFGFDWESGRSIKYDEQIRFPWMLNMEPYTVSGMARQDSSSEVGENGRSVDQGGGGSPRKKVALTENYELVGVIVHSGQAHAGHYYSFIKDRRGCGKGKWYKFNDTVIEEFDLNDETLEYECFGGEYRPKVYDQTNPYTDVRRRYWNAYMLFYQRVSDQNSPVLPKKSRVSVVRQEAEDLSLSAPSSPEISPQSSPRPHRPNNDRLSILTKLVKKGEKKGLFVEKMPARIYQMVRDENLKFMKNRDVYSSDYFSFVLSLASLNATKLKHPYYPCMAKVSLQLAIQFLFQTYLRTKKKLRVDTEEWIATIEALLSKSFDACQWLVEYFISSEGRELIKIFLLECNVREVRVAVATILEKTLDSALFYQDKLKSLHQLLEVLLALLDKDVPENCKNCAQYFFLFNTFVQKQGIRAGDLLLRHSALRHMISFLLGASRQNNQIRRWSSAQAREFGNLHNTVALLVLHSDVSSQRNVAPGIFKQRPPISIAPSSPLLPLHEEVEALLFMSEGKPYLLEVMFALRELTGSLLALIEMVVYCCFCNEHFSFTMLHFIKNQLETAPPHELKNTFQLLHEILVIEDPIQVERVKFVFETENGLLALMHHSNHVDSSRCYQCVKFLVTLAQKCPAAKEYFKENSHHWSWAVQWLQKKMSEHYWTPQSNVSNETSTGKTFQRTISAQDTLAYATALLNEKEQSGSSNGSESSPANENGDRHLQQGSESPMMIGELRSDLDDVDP
How it was run: as §1

USP25 = molecular target: T3, USP25 (UniProt Q9UHP3)
T3 sequence (whole entry): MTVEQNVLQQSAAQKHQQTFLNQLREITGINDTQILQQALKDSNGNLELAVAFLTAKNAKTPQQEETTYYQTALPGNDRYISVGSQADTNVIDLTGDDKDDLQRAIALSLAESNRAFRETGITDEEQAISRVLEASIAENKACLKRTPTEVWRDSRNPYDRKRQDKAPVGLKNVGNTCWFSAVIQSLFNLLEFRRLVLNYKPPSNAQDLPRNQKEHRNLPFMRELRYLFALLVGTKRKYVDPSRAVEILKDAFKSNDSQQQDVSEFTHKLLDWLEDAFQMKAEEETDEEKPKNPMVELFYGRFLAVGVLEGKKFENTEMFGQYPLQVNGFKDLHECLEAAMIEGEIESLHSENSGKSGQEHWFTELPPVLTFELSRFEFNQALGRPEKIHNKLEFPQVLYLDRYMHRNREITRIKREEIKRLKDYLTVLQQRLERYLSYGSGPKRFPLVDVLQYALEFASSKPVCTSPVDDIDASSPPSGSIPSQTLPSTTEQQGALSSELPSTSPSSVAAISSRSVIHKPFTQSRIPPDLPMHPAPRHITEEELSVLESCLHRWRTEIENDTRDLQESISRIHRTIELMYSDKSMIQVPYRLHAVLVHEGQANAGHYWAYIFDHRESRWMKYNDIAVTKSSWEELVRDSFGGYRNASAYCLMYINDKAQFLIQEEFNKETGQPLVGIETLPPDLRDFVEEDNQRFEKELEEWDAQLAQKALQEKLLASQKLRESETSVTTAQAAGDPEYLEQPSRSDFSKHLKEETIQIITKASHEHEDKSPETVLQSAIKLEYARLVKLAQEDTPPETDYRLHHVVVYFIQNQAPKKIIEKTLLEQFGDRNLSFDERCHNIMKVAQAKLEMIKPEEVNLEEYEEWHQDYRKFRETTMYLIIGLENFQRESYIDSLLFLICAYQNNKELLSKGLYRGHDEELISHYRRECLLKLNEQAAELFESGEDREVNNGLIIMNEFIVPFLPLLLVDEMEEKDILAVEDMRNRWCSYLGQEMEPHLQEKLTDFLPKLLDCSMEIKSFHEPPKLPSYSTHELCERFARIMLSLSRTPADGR
How it was run: as §1

USP28 = molecular target: T4, USP28 (UniProt Q96RU2)
T4 sequence (whole entry): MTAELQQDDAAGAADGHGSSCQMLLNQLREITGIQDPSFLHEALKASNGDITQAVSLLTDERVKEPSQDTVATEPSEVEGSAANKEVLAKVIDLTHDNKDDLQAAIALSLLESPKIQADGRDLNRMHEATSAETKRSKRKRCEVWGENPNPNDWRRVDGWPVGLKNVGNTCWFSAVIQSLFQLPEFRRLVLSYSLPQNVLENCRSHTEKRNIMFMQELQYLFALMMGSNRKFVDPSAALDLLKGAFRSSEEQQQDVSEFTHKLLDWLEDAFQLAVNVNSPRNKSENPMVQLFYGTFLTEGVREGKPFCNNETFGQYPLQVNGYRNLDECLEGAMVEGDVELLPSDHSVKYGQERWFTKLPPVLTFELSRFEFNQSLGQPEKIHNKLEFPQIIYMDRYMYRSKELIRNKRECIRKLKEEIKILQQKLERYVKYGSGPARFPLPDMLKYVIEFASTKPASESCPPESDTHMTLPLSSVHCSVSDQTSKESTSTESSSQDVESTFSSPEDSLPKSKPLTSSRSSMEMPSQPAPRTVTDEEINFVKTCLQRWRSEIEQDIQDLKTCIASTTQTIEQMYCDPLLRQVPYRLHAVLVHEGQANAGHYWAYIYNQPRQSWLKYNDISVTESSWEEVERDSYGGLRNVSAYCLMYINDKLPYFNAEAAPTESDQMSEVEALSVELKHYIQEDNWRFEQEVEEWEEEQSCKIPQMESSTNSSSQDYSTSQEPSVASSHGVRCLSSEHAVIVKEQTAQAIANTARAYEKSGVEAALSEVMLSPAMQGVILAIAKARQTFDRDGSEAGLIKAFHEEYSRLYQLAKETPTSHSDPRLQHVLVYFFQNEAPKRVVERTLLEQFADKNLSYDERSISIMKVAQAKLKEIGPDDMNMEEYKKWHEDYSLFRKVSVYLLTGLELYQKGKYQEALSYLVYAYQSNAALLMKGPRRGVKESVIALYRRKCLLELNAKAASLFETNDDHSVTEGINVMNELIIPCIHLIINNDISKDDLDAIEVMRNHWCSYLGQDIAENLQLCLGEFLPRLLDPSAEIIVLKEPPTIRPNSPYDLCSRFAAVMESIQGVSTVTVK
How it was run: as §1

Measured: log2 ratio of Biotin-Ahx-Ub-VS probe labelling

O=C(CCl)Nc1cccc2ncccc12
inactive: USP19 -0.114 | USP22 0.19 | USP24 -0.136 | USP25 -0.527 | USP28 -0.917
